We go through 51 molecules from article PMC4336329 (PLoS ONE, 2015).

Each structure is given as a SMILES string. Among all 310,000 compounds or so, about 14,000 (4.5%) showed an effect of 50% or more. The effect is printed as a negative number. The sample holds strong results, similar compounds and a random draw of the others, so the mix is not that of the screen.
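Note: peak tail current of the secondary pulse compared with the same well before compound.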

For the experiment, the target named is human ether-à-go-go-related gene (hERG) potassium channel (human, UniProt Q12809). In words: primary screen, population patch clamp on CHO cells stably expressing hERG; higher = less effect of the substance.
human ether-à-go-go-related gene (hERG) potassium channel, sequence (Q12809 whole entry, looked up): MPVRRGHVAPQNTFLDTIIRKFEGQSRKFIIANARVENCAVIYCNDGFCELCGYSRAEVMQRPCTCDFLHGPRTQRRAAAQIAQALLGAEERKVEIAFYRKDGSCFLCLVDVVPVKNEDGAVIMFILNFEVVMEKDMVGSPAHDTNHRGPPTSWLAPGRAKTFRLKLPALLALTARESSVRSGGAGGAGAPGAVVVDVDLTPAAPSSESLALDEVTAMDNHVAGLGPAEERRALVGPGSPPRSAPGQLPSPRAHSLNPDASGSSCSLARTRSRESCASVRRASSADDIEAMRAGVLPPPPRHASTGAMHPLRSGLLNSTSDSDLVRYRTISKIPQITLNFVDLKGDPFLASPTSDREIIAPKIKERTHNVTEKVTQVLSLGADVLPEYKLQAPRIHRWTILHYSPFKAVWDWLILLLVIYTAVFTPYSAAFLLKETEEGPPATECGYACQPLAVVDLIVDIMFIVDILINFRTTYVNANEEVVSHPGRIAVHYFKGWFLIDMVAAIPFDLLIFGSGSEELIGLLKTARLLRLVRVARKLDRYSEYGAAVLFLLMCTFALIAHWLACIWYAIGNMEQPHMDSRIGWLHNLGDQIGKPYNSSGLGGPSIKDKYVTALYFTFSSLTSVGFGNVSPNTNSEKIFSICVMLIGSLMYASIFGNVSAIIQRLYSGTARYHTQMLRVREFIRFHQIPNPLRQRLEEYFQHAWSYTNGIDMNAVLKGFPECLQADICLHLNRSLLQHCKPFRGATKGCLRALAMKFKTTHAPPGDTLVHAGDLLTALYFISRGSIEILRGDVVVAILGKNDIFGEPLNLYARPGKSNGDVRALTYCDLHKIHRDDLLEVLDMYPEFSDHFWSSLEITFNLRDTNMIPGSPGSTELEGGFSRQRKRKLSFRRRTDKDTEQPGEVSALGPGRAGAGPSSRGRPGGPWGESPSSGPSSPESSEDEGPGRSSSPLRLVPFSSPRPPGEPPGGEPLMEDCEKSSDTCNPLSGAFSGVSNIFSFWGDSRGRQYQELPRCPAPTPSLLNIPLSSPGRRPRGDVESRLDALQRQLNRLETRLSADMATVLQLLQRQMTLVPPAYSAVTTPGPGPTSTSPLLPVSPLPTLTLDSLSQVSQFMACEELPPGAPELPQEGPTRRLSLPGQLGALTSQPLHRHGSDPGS
On to `Cc1ccccc1C(=O)c1cccn1CC(=O)NCCCN1CCCCC1`, for which the “hERG current change (%, negative = inhibition) at 10uM” value is -41.9%.

Turning to `Cc1ccc(CN2CCN(/N=C/c3ccc(C(=O)O)cc3)CC2)cc1`, the “hERG current change (%, negative = inhibition) at 10uM” value is given as 5.6%.

With `COCCCn1cnnc1SCc1nc2sc(C(C)=O)c(C)c2c(=O)[nH]1`, the “hERG current change (%, negative = inhibition) at 10uM” value amounted to -17%.

Take `Cc1nn(C2CCS(=O)(=O)C2)c(Cl)c1/C=C/C(=O)OCC(=O)N(C)C` (stereo not drawn): the “hERG current change (%, negative = inhibition) at 10uM” value is 11.3%.

With `Cc1cccc(CCNCc2cc3cccc(C)c3[nH]c2=O)c1`, the “hERG current change (%, negative = inhibition) at 10uM” value is on record as -64.1%.

With `COc1ccc(C(=O)N/N=C/c2ccc(N3CCOCC3)s2)cc1OC`, the “hERG current change (%, negative = inhibition) at 10uM” value is recorded as 11.6%.

As to `COc1ccccc1C(=O)C1CCCN(C(=O)C2CCCC2)C1` (stereo not drawn), the “hERG current change (%, negative = inhibition) at 10uM” value is recorded as -6.06%.

With `COc1ccc(N2CCCC2=N)c(OC)c1.Cl`, the “hERG current change (%, negative = inhibition) at 10uM” value was 12.7%.

In the case of `Cc1nn(-c2ccccc2)c(C)c1NC(=O)COc1ccc([N+](=O)[O-])cc1`, the “hERG current change (%, negative = inhibition) at 10uM” value is -69.4%.

For `Cc1ccc(S(=O)(=O)N2CCN(C(=O)CN3C(=O)NC4(CCCCC4)C3=O)CC2)c(C)c1`, the “hERG current change (%, negative = inhibition) at 10uM” value was 1.52%.

Take `COc1cccc(CC2(CO)CCCN(Cc3ccccc3Cl)C2)c1` (stereo not drawn): the “hERG current change (%, negative = inhibition) at 10uM” value was -31.2%.

Turning to `COc1ccc(OC)c(S(=O)(=O)N2CCC(C(=O)NCc3ccccc3)CC2)c1`, the “hERG current change (%, negative = inhibition) at 10uM” value turned out to be -9.9%.

Take `Cc1ccc(C)c2c1N(Cc1ccccc1)C(=O)C21OCCO1`: the “hERG current change (%, negative = inhibition) at 10uM” value was -21.8%.

With `CCc1ccc(OCC(=O)NC(=S)Nc2ccc(C)cc2C)c(Br)c1`, the “hERG current change (%, negative = inhibition) at 10uM” value is 7.39%.

As to `CC1CCN(CCC(=O)Nc2ccc(Cl)cc2)CC1.Cl`, the “hERG current change (%, negative = inhibition) at 10uM” value is listed as -56.9%.

On to `Cc1cc(Cl)ccc1C(=O)C1CCCN(C(=O)c2snnc2C)C1` (stereo not drawn), for which the “hERG current change (%, negative = inhibition) at 10uM” value is given as -56.1%.

As to `CCN1CCN(C(=O)C2CCN(S(=O)(=O)c3ccc4c(c3)NC(=O)C(C)S4)CC2)CC1` (stereo not drawn), the “hERG current change (%, negative = inhibition) at 10uM” value is 14.1%.

For `Cc1ccc(C)c(Cn2nnc3c(=O)[nH]c(C4CCCN(C(=O)C5CCC5)C4)nc32)c1` (stereo not drawn), the “hERG current change (%, negative = inhibition) at 10uM” value was -32.4%.

On to `O=S(=O)(Nc1nc2ccccc2nc1NCc1ccco1)c1cccs1`, for which the “hERG current change (%, negative = inhibition) at 10uM” value is given as 4.13%.

Take `COc1ccc(NC(=O)CCCn2c(=O)c3sccc3n(Cc3ccc(C)cc3)c2=O)cc1`: the “hERG current change (%, negative = inhibition) at 10uM” value amounted to -5.72%.

For the molecule `O=C(CCc1ccccc1)Nc1ccccc1`, the “hERG current change (%, negative = inhibition) at 10uM” value is given as -2.56%.

`Cn1c2c(c(=O)n(C)c1=O)C(c1cccc([N+](=O)[O-])c1)Nc1ccccc1O2` (stereo not drawn): the “hERG current change (%, negative = inhibition) at 10uM” value was -12.3%.

`Cn1c(=O)[nH]c(=O)c2c1nc(N1CCCC1)n2CCCSc1nnnn1-c1ccccc1`: the “hERG current change (%, negative = inhibition) at 10uM” value was -13.5%.

`O=C(N/N=C/c1cccs1)C1CC(=O)N(c2ccccc2)C1` (stereo not drawn): the “hERG current change (%, negative = inhibition) at 10uM” value is reported as -8.24%.

As for `COc1ccccc1N1CCN(C(=O)CCCC2=NS(=O)(=O)c3ccccc3N2)CC1`, the “hERG current change (%, negative = inhibition) at 10uM” value is 2.62%.

Take `CCCCN1CCCC1CNC(=O)c1cc(C#N)c2ccccc2c1OC` (stereo not drawn): the “hERG current change (%, negative = inhibition) at 10uM” value is given as -64.3%.

In the case of `COc1cccc(C(=O)C2CCCN(Cc3cn(CC(N)=O)c4ccccc34)C2)c1` (stereo not drawn), the “hERG current change (%, negative = inhibition) at 10uM” value is recorded as -53%.

Turning to `COc1ccc(CCNC(=O)c2cc3c(=O)n4cccc(C)c4nc3s2)cc1OC`, the “hERG current change (%, negative = inhibition) at 10uM” value is reported as 21.3%.

Turning to `O=C(C1=C[C@H](c2csc3ccccc23)C[C@H](OCc2ccc(CO)cc2)O1)N1CCCCCCC1`, the “hERG current change (%, negative = inhibition) at 10uM” value is given as -15.1%.

As for `COc1ccc(CNC(=O)C2CCN(c3nc(OC)nc(OC)n3)CC2)cc1`, the “hERG current change (%, negative = inhibition) at 10uM” value is on record as -65.1%.

For `CCOC(=O)N1CCC(N2Cc3cccc(C(=O)NCc4ccc5c(c4)OCO5)c3C2=O)CC1`, the “hERG current change (%, negative = inhibition) at 10uM” value is -19.5%.

With `O=C(C1CCCCC1)N(Cc1ccccc1)c1ccccn1`, the “hERG current change (%, negative = inhibition) at 10uM” value is given as 1.25%.

`O=C(CN1CCN(S(=O)(=O)c2ccc(Cl)cc2)CC1)Nc1ccc2c(c1)OCCO2`: the “hERG current change (%, negative = inhibition) at 10uM” value was -5.94%.

`NC(=O)CC(NC(=O)c1cccc(Br)c1)c1ccc(NCC2CC2)c([N+](=O)[O-])c1` (stereo not drawn): the “hERG current change (%, negative = inhibition) at 10uM” value is reported as -65.4%.

As to `CCCCc1c(C)nc2c(OC)cccc2c1SCC(=O)O`, the “hERG current change (%, negative = inhibition) at 10uM” value amounted to 12.3%.

In the case of `O=c1c2cc(NC(=S)NCCCN3CCC(Cc4ccccc4)CC3)ccc2nc2n1CCCCC2`, the “hERG current change (%, negative = inhibition) at 10uM” value is listed as -82.1%.

On to `O=C(CCn1nc(-c2ccccc2)ccc1=O)N1CCN(c2ccccc2)CC1`, for which the “hERG current change (%, negative = inhibition) at 10uM” value came to -11.2%.

Regarding `COc1ccc(C(CNC(=O)c2oc3ccc(Cl)cc3c2C)N2CCCCC2)cc1` (stereo not drawn), the “hERG current change (%, negative = inhibition) at 10uM” value amounted to -25.9%.

For `Cc1cccc(CN2CCC(Oc3ccc(C(=O)N4CCCCC4)cc3)CC2)c1`, the “hERG current change (%, negative = inhibition) at 10uM” value is given as -21.9%.

With `O=C(c1ccc(F)cc1)N1CCCC(c2ccccc2)C1` (stereo not drawn), the “hERG current change (%, negative = inhibition) at 10uM” value is 15.8%.

Regarding `CC1(C)Cc2c(cnn2-c2ccccc2)C(NC(=O)c2ccoc2)C1` (stereo not drawn), the “hERG current change (%, negative = inhibition) at 10uM” value is reported as -93.4%.

For `Cc1nc(NCCCn2ccnc2)c2ccccc2n1.Cl`, the “hERG current change (%, negative = inhibition) at 10uM” value turned out to be 3.46%.

`COC(=O)Cc1[nH]n(-c2nc3ccccc3s2)c(=O)c1C(C)=Nc1ccc(C)cc1`: the “hERG current change (%, negative = inhibition) at 10uM” value is 5.94%.

In the case of `Cc1nn(-c2ccccc2)c(C)c1C(=O)NCc1ccc(S(N)(=O)=O)cc1`, the “hERG current change (%, negative = inhibition) at 10uM” value came out at 20.1%.

In the case of `CC(C)C(NC(=O)/C=C/c1ccc(F)cc1)C(C)C`, the “hERG current change (%, negative = inhibition) at 10uM” value came to 16.1%.

On to `CSc1cccc(CN2CCC(Oc3ccc(C(=O)N4CCCCC4)cc3)CC2)c1`, for which the “hERG current change (%, negative = inhibition) at 10uM” value worked out at -25.2%.

Consider `CCS(=O)(=O)Nc1ccc(C2=NN(C(=O)c3ccco3)C(c3cccc(F)c3)C2)cc1` (stereo not drawn), for which the “hERG current change (%, negative = inhibition) at 10uM” value was -32.4%.

As to `S=C1CCC(c2ccc(Cl)cc2)=NN1c1ccccc1`, the “hERG current change (%, negative = inhibition) at 10uM” value is given as 4.79%.

For the molecule `O=C(Nc1ccccc1)N1CCc2ccccc21`, the “hERG current change (%, negative = inhibition) at 10uM” value is listed as -21.2%.

As to `Cc1ccc(S(=O)(=O)NCCCCCC(=O)N(C)C)cc1`, the “hERG current change (%, negative = inhibition) at 10uM” value is given as 6.32%.

Consider `COc1ccc(CCNC(=O)c2nc3ncccn3n2)cc1OC`, for which the “hERG current change (%, negative = inhibition) at 10uM” value amounted to 18.6%.
